Test results published in the supplement of paper PMC6555819.

Columns and labels:
Test in all cases: PBM binding z-score (relative to random genomic background probes); higher = stronger binding; sequences stand for … in GC…GCGATTGACAGCGTAGAATGAAGG
[1] = test system: FXR:RXRa (NR concentration 270 nM, RXRa partner concentration 90 nM)
Outline: (§1)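 Custom Agilent 4×180K protein-binding microarrays carried double-stranded probes. Their 34-nt variable regions held direct-repeat seeds, single-nucleotide variants, half-site ablations and random human genomic background sequences. Arrays were incubated 1 h with ligand-free nuclear receptor dimers in PBS pH 7.4, 2% milk, 0.02% Triton X-100, 1 mM DTT, 0.2 mg/mL BSA and 0.4 mg/ml salmon testes DNA. Antibodies against each partner (one per run) detected binding, and scanned fluorescence was regression-normalized. Binding z-scores use random background probes as reference.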

[2] = test system: LXRa:RXRa (NR concentration 270 nM, RXRa partner concentration 90 nM)
Outline: as §1

[3] = test system: LXRa homodimer (NR concentration 270 nM)
Outline: as §1

[4] = test system: LXRb:RXRa (NR concentration 270 nM, RXRa partner concentration 90 nM)
Outline: as §1

[5] = test system: LXRb homodimer (NR concentration 270 nM)
Outline: as §1

[6] = test system: PPARa:RXRa (NR concentration 270 nM, RXRa partner concentration 90 nM)
Outline: as §1

[7] = test system: PPARg:RXRa (NR concentration 180 nM, RXRa partner concentration 90 nM)
Outline: as §1

[8] = test system: PPARg:RXRa 270nM:90nM, anti-RXR (NR concentration 270 nM, RXRa partner concentration 90 nM)
Outline: as §1

[9] = test system: PPARg:RXRa 30nM:10nM, anti-RXR (NR concentration 30 nM, RXRa partner concentration 10 nM)
Outline: as §1

[10] = test system: PPARg:RXRa 90nM:30nM, anti-RXR (NR concentration 90 nM, RXRa partner concentration 30 nM)
Outline: as §1

## TCGTATAGGTAAACAGGTGAAAGTCCGTAAGTTA
[1]
  PBM binding z-score: 1.19
[2]
  PBM binding z-score: 0.963
[3]
  PBM binding z-score: 0.191
[4]
  PBM binding z-score: 0.852
[5]
  PBM binding z-score: 0.0957
[6]
  PBM binding z-score: 1.95
[7]
  PBM binding z-score: 1.46
[8]
  PBM binding z-score: 2.64
[9]
  PBM binding z-score: 2.92
[10]
  PBM binding z-score: 2.76

## TATACAGGGACAAAGGCCAGAGTACGAATGTCGA
[1]
  PBM binding z-score: 0.545
[2]
  PBM binding z-score: 0.102
[3]
  PBM binding z-score: 0.279
[4]
  PBM binding z-score: -0.249
[5]
  PBM binding z-score: 0.97
[6]
  PBM binding z-score: 1.19
[7]
  PBM binding z-score: 2.9
[8]
  PBM binding z-score: 3.98
[9]
  PBM binding z-score: 2.12
[10]
  PBM binding z-score: 3.3

## TCTAATAGTTGAAGGGCAACCGACGAGTCCGTTT
[1]
  PBM binding z-score: 0.931
[2]
  PBM binding z-score: 0.943
[3]
  PBM binding z-score: 0.0231
[4]
  PBM binding z-score: 0.595
[5]
  PBM binding z-score: -0.0774
[6]
  PBM binding z-score: 1.14
[7]
  PBM binding z-score: 0.216
[8]
  PBM binding z-score: 2.02
[9]
  PBM binding z-score: 3.45
[10]
  PBM binding z-score: 2.9

## AGTATTAGTTGAGACGAGGGCAACCGATAGGTTG
[1]
  PBM binding z-score: 0.842
[2]
  PBM binding z-score: 0.556
[3]
  PBM binding z-score: 0.129
[4]
  PBM binding z-score: 0.258
[5]
  PBM binding z-score: 0.115
[6]
  PBM binding z-score: 0.567
[7]
  PBM binding z-score: 0.552
[8]
  PBM binding z-score: 0.313
[9]
  PBM binding z-score: 0.0784
[10]
  PBM binding z-score: 0.559

## AGTCAAAGTTCACTAGGTAACGTATGATTCAGCT
[1]
  PBM binding z-score: 4.96
[2]
  PBM binding z-score: 4.91
[3]
  PBM binding z-score: 2.85
[4]
  PBM binding z-score: 3.16
[5]
  PBM binding z-score: 1.09
[6]
  PBM binding z-score: 4.64
[7]
  PBM binding z-score: 7.19
[8]
  PBM binding z-score: 6.52
[9]
  PBM binding z-score: 3
[10]
  PBM binding z-score: 5.54

## ACTTACGGGCCAACGAGGTTATAGCACGCGTATA
[1]
  PBM binding z-score: 0.283
[2]
  PBM binding z-score: 0.557
[3]
  PBM binding z-score: -0.119
[4]
  PBM binding z-score: 0.645
[5]
  PBM binding z-score: -0.0337
[6]
  PBM binding z-score: 1.16
[7]
  PBM binding z-score: 0.891
[8]
  PBM binding z-score: 0.372
[9]
  PBM binding z-score: 0.0261
[10]
  PBM binding z-score: 0.602

## TTTCCAAGGTGAAGGTCGTTGATCCCTCTGTAGA
[1]
  PBM binding z-score: 2.77
[2]
  PBM binding z-score: 2.31
[3]
  PBM binding z-score: 0.296
[4]
  PBM binding z-score: 1.8
[5]
  PBM binding z-score: -0.21
[6]
  PBM binding z-score: 2.81
[7]
  PBM binding z-score: 2.68
[8]
  PBM binding z-score: 3.7
[9]
  PBM binding z-score: 1.88
[10]
  PBM binding z-score: 3.35

## TCTGCTAGGTCAGTTGGTGAGCTAACGAGCTGCC
[1]
  PBM binding z-score: 0.898
[2]
  PBM binding z-score: 0.467
[3]
  PBM binding z-score: -0.796
[4]
  PBM binding z-score: -0.0479
[5]
  PBM binding z-score: 0.264
[6]
  PBM binding z-score: 0.853
[7]
  PBM binding z-score: -0.0831
[8]
  PBM binding z-score: 1.38
[9]
  PBM binding z-score: 1.18
[10]
  PBM binding z-score: 1.13

## TGTCAAAGTTCAAAGGTACCGTAAGTATCCACAC
[1]
  PBM binding z-score: 6.69
[2]
  PBM binding z-score: 6.28
[3]
  PBM binding z-score: 4.68
[4]
  PBM binding z-score: 4.31
[5]
  PBM binding z-score: 1.83
[6]
  PBM binding z-score: 5.79
[7]
  PBM binding z-score: 7.97
[8]
  PBM binding z-score: 7.18
[9]
  PBM binding z-score: 4.9
[10]
  PBM binding z-score: 6.89

## TGAATGAGGTTAAAGATCAGGGGACGTGGCGTCG
[1]
  PBM binding z-score: 3.07
[2]
  PBM binding z-score: 2.68
[3]
  PBM binding z-score: -0.153
[4]
  PBM binding z-score: 1.66
[5]
  PBM binding z-score: 1.09
[6]
  PBM binding z-score: 4.35
[7]
  PBM binding z-score: 5.2
[8]
  PBM binding z-score: 6.37
[9]
  PBM binding z-score: 5.28
[10]
  PBM binding z-score: 6.61

## TCCTATAGGTAAACAGGTGAAAGTCCGTAAGTTA
[1]
  PBM binding z-score: 0.613
[2]
  PBM binding z-score: 0.51
[3]
  PBM binding z-score: 0.24
[4]
  PBM binding z-score: 0.845
[5]
  PBM binding z-score: -0.235
[6]
  PBM binding z-score: 2.07
[7]
  PBM binding z-score: 1.63
[8]
  PBM binding z-score: 2.96
[9]
  PBM binding z-score: 3.27
[10]
  PBM binding z-score: 3.17

## GCGTGTAGATCAAGGTTAAGAAAGACTAAGCTAA
[1]
  PBM binding z-score: 0.359
[2]
  PBM binding z-score: 0.939
[3]
  PBM binding z-score: -0.369
[4]
  PBM binding z-score: 0.539
[5]
  PBM binding z-score: -0.757
[6]
  PBM binding z-score: 1.28
[7]
  PBM binding z-score: 0.0821
[8]
  PBM binding z-score: 0.373
[9]
  PBM binding z-score: -0.0969
[10]
  PBM binding z-score: 0.289

## TCATATAGGTAAATGCTAGGTGACAGTCCGATCT
[1]
  PBM binding z-score: 0.752
[2]
  PBM binding z-score: 0.626
[3]
  PBM binding z-score: -0.0198
[4]
  PBM binding z-score: 0.519
[5]
  PBM binding z-score: -0.279
[6]
  PBM binding z-score: 1.12
[7]
  PBM binding z-score: 0.994
[8]
  PBM binding z-score: 2.02
[9]
  PBM binding z-score: 3.61
[10]
  PBM binding z-score: 2.54

## ACAGACAGGTGATGCAGGTAACTCAGGCTATCAT
[1]
  PBM binding z-score: -0.0955
[2]
  PBM binding z-score: -0.176
[3]
  PBM binding z-score: -0.459
[4]
  PBM binding z-score: -0.222
[5]
  PBM binding z-score: -0.442
[6]
  PBM binding z-score: 0.00895
[7]
  PBM binding z-score: 0.577
[8]
  PBM binding z-score: -0.188
[9]
  PBM binding z-score: -0.309
[10]
  PBM binding z-score: -0.256

## CCGACTGGGGCATAAGGTTACCATTAGCCAGCCC
[1]
  PBM binding z-score: 0.294
[2]
  PBM binding z-score: 0.416
[3]
  PBM binding z-score: -0.399
[4]
  PBM binding z-score: 0.617
[5]
  PBM binding z-score: -1.38
[6]
  PBM binding z-score: 1.85
[7]
  PBM binding z-score: 2.02
[8]
  PBM binding z-score: 3.12
[9]
  PBM binding z-score: 0.689
[10]
  PBM binding z-score: 2.57

## AGAATGAGGTTATTAAGATCTGGGAATTGCGGTC
[1]
  PBM binding z-score: 1.76
[2]
  PBM binding z-score: 1.89
[3]
  PBM binding z-score: 0.216
[4]
  PBM binding z-score: 1.26
[5]
  PBM binding z-score: -0.139
[6]
  PBM binding z-score: 2.79
[7]
  PBM binding z-score: 0.924
[8]
  PBM binding z-score: 1.47
[9]
  PBM binding z-score: 0.36
[10]
  PBM binding z-score: 0.922

## GATACAGGGTCAGCTAGAGGCGAGAGTATGGAAA
[1]
  PBM binding z-score: 4.63
[2]
  PBM binding z-score: 2.33
[3]
  PBM binding z-score: -0.47
[4]
  PBM binding z-score: 2.27
[5]
  PBM binding z-score: -0.792
[6]
  PBM binding z-score: 4.46
[7]
  PBM binding z-score: 3.77
[8]
  PBM binding z-score: 3.24
[9]
  PBM binding z-score: 1.08
[10]
  PBM binding z-score: 1.87

## TCTGACAGGTGAAGGTAACTCAGGTACGCAGTCG
[1]
  PBM binding z-score: 0.497
[2]
  PBM binding z-score: 1.97
[3]
  PBM binding z-score: -0.123
[4]
  PBM binding z-score: 0.856
[5]
  PBM binding z-score: -0.258
[6]
  PBM binding z-score: 1.14
[7]
  PBM binding z-score: 0.602
[8]
  PBM binding z-score: 1.55
[9]
  PBM binding z-score: 2.9
[10]
  PBM binding z-score: 2.32

## TAGCCTAGGTCATGGGCCAGTATTCCACGCGAAC
[1]
  PBM binding z-score: 4.39
[2]
  PBM binding z-score: 3.5
[3]
  PBM binding z-score: 0.0514
[4]
  PBM binding z-score: 2.3
[5]
  PBM binding z-score: -0.499
[6]
  PBM binding z-score: 4.12
[7]
  PBM binding z-score: 3.67
[8]
  PBM binding z-score: 3.49
[9]
  PBM binding z-score: 1.17
[10]
  PBM binding z-score: 2.47

## GGAACGAGGGCAAGTTGAAAGCAGAGTTTGATGG
[1]
  PBM binding z-score: 0.833
[2]
  PBM binding z-score: 0.231
[3]
  PBM binding z-score: -0.173
[4]
  PBM binding z-score: 0.237
[5]
  PBM binding z-score: -0.789
[6]
  PBM binding z-score: 1.94
[7]
  PBM binding z-score: 1.02
[8]
  PBM binding z-score: 1.12
[9]
  PBM binding z-score: 0.000931
[10]
  PBM binding z-score: 0.87

## TAGCCTAGGTCATTGGGCCAGTAGAGTACGCATC
[1]
  PBM binding z-score: 3.86
[2]
  PBM binding z-score: 3.33
[3]
  PBM binding z-score: 0.509
[4]
  PBM binding z-score: 2.17
[5]
  PBM binding z-score: -0.0447
[6]
  PBM binding z-score: 3.92
[7]
  PBM binding z-score: 3.68
[8]
  PBM binding z-score: 3.97
[9]
  PBM binding z-score: 0.744
[10]
  PBM binding z-score: 2.76

## TCGAGTAGGTTAGTCGGAGCATTCAGCCAACATA
[1]
  PBM binding z-score: -0.453
[2]
  PBM binding z-score: -0.512
[3]
  PBM binding z-score: -0.667
[4]
  PBM binding z-score: -0.741
[5]
  PBM binding z-score: -1.46
[6]
  PBM binding z-score: 0.0631
[7]
  PBM binding z-score: -0.127
[8]
  PBM binding z-score: 0.379
[9]
  PBM binding z-score: 0.624
[10]
  PBM binding z-score: 0.538

## CAGCCTAGGTCGGGGCCAGTATAGGAGGAACGTT
[1]
  PBM binding z-score: -0.375
[2]
  PBM binding z-score: -0.409
[3]
  PBM binding z-score: -0.6
[4]
  PBM binding z-score: -0.47
[5]
  PBM binding z-score: -1.25
[6]
  PBM binding z-score: -0.00359
[7]
  PBM binding z-score: -0.199
[8]
  PBM binding z-score: -0.885
[9]
  PBM binding z-score: -1.38
[10]
  PBM binding z-score: -0.981
